Experiment [1] concerns the target T1, Ephrin type-B receptor 2 (Homo sapiens) (UniProt P29323).
T1 sequence (whole entry): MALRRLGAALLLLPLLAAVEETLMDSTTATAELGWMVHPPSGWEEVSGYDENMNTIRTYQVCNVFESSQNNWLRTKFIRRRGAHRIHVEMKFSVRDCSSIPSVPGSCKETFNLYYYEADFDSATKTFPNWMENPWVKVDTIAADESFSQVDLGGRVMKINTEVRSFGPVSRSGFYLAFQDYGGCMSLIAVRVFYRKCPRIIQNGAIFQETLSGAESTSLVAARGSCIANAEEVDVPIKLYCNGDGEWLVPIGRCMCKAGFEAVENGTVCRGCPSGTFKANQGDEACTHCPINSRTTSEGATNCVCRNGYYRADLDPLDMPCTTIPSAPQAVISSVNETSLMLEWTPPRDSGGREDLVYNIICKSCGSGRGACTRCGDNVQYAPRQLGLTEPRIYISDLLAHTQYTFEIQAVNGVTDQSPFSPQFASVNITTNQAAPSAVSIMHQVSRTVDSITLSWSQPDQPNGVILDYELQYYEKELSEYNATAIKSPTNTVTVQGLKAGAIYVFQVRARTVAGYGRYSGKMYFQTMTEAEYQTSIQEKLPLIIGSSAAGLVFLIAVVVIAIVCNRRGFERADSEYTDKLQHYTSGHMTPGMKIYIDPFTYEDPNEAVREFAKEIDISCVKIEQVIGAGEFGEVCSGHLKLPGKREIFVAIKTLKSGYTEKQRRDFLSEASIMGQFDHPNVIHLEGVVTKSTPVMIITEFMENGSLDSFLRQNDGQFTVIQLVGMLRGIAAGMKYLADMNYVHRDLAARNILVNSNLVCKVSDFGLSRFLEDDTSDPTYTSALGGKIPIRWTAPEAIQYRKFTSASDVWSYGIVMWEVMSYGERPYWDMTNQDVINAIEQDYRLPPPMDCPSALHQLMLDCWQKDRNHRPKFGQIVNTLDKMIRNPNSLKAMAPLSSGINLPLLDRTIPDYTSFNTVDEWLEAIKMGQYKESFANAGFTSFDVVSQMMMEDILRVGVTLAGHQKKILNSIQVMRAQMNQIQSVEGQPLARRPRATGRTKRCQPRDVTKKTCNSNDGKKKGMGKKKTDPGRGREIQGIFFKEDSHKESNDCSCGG
The note with it: at 1 µM.

Experiment [2] addresses T2, Ephrin type-B receptor 3 (Homo sapiens) (UniProt P54753).
T2 sequence (whole entry): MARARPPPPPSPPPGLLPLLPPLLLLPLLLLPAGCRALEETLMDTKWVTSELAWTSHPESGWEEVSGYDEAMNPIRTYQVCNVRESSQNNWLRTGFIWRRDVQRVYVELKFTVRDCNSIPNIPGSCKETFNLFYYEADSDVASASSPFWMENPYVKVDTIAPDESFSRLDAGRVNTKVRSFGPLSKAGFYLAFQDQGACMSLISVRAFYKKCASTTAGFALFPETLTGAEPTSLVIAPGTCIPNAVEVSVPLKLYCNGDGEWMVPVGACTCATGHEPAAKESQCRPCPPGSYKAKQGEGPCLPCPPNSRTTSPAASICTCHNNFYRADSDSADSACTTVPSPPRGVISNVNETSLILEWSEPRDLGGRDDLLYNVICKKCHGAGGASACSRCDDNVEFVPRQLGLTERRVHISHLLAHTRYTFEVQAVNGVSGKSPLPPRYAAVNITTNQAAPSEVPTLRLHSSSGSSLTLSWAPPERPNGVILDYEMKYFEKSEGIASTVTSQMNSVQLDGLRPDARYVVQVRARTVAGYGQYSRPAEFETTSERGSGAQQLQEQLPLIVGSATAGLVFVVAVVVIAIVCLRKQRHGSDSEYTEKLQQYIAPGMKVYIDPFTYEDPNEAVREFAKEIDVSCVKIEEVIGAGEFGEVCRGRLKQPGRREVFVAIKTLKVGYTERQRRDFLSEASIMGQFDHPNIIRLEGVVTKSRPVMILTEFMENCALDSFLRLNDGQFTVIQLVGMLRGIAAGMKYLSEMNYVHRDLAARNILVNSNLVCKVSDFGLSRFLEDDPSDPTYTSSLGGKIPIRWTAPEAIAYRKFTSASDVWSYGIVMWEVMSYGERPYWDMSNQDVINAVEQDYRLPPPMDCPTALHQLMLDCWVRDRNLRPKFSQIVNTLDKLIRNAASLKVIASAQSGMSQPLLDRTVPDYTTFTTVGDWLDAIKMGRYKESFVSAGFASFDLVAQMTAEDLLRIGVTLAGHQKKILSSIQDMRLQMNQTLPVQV
The note with it: at 0.1 µM.

In experiment [3] the target is T2, Ephrin type-B receptor 3 (Homo sapiens). The following applies: at 1 µM.
Experiment [4] has as its target T3, Ephrin type-B receptor 4 (Homo sapiens) (UniProt P54760).
T3 sequence (whole entry): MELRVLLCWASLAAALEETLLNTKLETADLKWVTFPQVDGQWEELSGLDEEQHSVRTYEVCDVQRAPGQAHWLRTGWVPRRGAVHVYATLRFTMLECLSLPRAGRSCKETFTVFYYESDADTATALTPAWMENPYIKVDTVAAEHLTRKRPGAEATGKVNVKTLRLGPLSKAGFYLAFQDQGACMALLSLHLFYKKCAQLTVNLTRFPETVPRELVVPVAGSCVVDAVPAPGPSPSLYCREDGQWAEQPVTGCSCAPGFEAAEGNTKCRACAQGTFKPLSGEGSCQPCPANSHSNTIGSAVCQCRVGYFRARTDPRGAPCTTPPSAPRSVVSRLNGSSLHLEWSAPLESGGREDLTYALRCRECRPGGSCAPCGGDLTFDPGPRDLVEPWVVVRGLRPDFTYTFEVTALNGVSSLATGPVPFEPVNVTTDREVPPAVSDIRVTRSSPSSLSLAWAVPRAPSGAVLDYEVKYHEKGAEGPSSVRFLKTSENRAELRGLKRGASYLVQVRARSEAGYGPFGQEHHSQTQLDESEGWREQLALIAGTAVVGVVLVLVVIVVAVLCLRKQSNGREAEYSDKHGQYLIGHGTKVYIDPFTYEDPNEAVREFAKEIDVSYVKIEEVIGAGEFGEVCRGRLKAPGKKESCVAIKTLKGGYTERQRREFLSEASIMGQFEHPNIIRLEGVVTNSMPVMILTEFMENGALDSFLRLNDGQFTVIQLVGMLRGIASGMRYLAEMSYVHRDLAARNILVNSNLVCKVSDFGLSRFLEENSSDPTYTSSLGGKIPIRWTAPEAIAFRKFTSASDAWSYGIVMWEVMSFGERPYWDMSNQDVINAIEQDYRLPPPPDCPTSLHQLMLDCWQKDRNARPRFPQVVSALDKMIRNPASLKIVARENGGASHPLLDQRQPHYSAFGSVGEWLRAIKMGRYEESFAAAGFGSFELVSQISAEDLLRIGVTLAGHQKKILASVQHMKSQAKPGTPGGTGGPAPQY
The following applies: at 0.1 µM.

Experiment [5] has as its target T3, Ephrin type-B receptor 4 (Homo sapiens). The note with it: at 1 µM.
Experiment [6] concerns the target Receptor tyrosine-protein kinase erbB-2 (Homo sapiens) (UniProt P04626). The following applies: at 0.1 µM.
Experiment [7] shares this target. The following applies: at 1 µM.
The target of experiment [8] is Receptor tyrosine-protein kinase erbB-4 (Homo sapiens) (UniProt Q15303). The following applies: at 0.1 µM.
For experiment [9] the target is unchanged. The following applies: at 1 µM.
Experiment [10] deals with Tyrosine-protein kinase Fer (Homo sapiens) (UniProt P16591). The note with it: at 0.1 µM.
Experiment [11] shares this target. The following applies: at 1 µM.
The target in experiment [12] is Tyrosine-protein kinase Fes/Fps (Homo sapiens) (UniProt P07332). The following applies: at 0.1 µM.
Experiment [13] shares this target. The following applies: at 1 µM.
The target of experiment [14] is Fibroblast growth factor receptor 1 (Homo sapiens) (UniProt P11362). The following applies: at 0.1 µM.
Experiment [15] shares this target. The note with it: at 1 µM.
The target of experiment [16] is Fibroblast growth factor receptor 2 (Homo sapiens) (UniProt P21802). The following applies: at 0.1 µM.
Experiment [17] shares this target. The note with it: at 1 µM.
The target in experiment [18] is Fibroblast growth factor receptor 3 (Homo sapiens) (UniProt P22607). The note with it: at 0.1 µM.
Experiment [19] has the same target. The following applies: at 1 µM.
Experiment [20] concerns the target Fibroblast growth factor receptor 4 (Homo sapiens) (UniProt P22455). The following applies: at 0.1 µM.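 Also: values are mean percent inhibition of FGFR4.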

As a reminder, the inhibition is the relative decrease from the control value, in per cent.

Chain of Fibroblast growth factor receptor 3 (Homo sapiens) (P22607 23-806 limits assumed): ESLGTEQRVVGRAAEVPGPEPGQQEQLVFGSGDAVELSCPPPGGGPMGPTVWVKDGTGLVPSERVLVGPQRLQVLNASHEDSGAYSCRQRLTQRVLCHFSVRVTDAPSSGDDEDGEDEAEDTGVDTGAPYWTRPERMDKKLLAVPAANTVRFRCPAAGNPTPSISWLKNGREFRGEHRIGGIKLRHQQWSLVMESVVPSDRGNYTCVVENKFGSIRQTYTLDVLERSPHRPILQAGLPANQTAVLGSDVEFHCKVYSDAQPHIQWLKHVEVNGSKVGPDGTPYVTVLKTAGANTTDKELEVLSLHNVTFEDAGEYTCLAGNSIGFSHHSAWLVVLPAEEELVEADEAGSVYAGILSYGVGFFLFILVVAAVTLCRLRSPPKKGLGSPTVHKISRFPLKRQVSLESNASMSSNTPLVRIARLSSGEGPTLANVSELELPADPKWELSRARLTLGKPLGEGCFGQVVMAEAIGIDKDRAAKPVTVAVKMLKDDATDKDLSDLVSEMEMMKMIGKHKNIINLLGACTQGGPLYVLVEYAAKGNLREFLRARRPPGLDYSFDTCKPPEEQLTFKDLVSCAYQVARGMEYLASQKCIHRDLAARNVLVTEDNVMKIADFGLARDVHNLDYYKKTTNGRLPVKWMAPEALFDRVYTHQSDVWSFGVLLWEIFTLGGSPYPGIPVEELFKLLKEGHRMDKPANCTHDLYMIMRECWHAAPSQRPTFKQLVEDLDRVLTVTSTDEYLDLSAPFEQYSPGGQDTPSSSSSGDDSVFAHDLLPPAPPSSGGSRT
Chain of Tyrosine-protein kinase Fer (Homo sapiens) (P16591 whole entry, looked up): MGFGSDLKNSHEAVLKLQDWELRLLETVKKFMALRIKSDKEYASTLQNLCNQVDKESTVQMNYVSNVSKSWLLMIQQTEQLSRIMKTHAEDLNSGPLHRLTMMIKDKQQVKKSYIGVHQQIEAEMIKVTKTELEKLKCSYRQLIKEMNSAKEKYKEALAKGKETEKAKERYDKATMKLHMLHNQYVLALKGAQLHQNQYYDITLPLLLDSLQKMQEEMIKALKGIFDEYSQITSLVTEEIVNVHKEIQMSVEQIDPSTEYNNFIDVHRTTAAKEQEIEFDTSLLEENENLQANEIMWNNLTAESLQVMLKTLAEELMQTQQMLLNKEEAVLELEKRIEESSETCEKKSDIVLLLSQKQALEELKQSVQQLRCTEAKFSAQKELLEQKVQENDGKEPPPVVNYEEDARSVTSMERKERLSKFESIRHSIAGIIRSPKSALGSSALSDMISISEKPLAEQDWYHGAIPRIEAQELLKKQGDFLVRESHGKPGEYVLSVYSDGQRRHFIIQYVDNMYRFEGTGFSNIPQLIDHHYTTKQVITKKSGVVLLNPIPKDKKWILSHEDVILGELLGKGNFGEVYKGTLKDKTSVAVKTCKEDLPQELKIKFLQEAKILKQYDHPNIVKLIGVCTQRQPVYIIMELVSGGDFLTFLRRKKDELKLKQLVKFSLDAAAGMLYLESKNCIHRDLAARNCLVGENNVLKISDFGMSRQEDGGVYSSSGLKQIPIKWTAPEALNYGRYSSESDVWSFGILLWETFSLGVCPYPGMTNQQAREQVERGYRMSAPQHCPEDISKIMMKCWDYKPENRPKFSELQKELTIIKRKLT
Chain of Fibroblast growth factor receptor 2 (Homo sapiens) (P21802 22-821 limits assumed): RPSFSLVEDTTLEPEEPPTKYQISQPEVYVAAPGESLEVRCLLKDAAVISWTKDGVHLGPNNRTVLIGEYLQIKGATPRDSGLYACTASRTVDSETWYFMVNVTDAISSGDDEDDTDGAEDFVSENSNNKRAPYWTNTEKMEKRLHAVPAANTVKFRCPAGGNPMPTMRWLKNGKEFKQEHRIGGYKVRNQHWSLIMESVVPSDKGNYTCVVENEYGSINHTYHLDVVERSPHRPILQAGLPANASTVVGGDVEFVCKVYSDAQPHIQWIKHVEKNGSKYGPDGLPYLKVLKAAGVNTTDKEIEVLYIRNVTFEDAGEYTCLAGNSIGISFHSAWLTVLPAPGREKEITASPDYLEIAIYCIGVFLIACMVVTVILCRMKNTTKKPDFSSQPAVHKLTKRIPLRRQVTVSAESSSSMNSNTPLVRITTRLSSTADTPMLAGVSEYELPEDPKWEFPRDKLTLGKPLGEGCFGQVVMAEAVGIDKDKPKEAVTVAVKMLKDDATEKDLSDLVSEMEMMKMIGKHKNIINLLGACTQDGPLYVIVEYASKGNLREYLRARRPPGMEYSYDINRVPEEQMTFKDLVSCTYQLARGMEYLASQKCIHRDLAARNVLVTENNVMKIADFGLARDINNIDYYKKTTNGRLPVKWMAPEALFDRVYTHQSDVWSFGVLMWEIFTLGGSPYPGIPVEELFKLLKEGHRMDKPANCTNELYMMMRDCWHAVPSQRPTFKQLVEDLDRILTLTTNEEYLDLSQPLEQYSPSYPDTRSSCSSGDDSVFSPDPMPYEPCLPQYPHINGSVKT
Chain of Receptor tyrosine-protein kinase erbB-2 (Homo sapiens) (P04626 whole entry): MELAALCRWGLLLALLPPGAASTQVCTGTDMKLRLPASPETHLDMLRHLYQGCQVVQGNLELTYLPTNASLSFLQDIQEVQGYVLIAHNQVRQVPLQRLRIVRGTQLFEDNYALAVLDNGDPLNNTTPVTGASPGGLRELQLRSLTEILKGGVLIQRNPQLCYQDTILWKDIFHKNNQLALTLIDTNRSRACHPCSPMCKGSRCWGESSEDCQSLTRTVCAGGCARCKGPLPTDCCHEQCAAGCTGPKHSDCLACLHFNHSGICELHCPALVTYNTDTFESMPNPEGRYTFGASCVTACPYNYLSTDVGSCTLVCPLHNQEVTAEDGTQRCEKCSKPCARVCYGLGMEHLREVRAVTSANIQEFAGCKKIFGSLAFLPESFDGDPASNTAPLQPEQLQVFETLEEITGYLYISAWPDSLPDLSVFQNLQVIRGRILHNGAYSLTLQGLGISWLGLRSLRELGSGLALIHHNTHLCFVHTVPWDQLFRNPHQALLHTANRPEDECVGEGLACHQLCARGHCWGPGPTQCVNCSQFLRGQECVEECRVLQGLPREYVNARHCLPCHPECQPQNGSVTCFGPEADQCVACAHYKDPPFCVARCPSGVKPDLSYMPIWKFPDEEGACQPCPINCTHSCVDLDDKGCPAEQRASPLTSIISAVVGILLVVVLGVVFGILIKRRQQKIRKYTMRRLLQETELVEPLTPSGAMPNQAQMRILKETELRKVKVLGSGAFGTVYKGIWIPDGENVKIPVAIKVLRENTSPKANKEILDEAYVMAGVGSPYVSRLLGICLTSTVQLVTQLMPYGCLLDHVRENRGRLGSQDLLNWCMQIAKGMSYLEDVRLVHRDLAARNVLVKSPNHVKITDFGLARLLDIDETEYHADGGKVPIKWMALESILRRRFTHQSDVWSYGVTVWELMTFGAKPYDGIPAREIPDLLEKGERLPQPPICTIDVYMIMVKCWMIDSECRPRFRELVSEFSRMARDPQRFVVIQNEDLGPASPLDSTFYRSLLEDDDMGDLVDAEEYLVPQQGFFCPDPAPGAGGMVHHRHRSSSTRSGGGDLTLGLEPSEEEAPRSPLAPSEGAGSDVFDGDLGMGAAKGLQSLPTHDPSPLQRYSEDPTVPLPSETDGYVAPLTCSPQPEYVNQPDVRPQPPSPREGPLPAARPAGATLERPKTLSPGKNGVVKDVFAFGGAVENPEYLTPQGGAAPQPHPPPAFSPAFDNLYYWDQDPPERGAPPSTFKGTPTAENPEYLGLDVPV
Chain of Fibroblast growth factor receptor 4 (Homo sapiens) (P22455 22-802 limits assumed): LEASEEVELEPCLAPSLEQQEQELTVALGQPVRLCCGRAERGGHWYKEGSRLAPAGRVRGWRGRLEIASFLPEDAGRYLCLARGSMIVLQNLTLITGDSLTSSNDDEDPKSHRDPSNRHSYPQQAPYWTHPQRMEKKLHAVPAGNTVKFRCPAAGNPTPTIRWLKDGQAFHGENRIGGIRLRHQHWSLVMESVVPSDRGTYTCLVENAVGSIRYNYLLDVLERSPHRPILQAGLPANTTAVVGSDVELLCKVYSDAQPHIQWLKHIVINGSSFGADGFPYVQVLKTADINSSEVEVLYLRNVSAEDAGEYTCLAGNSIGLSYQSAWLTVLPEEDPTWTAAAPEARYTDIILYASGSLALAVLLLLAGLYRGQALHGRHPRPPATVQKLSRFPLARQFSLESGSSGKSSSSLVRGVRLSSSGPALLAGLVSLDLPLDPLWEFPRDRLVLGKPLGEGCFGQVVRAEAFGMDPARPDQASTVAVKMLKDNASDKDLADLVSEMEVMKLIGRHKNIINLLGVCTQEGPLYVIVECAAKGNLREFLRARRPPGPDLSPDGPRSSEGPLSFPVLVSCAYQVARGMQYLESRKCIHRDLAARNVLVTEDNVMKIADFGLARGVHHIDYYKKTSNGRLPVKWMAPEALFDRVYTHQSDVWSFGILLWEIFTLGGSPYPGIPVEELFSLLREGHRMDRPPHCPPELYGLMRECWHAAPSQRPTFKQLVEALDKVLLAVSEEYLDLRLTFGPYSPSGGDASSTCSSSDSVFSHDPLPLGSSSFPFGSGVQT

Regarding `CCN(CC)Cc1ccc(Nc2nccc(-c3cnn4ncccc34)n2)cc1`, the inhibition is 27.2% in experiment [1]; -0.97% in experiment [2]; 0.55% in experiment [3]; 1.62% in [4]; 8.4% in experiment [5]; 3.58% in experiment [6]. Besides, the inhibition stood at 3.96% in experiment [7]; 1.52% in experiment [8]; 5.17% in experiment [9]; 3.88% in experiment [10]; 15.5% in [11]; 5.99% in experiment [12]. In addition, the inhibition stood at 28% in [13]; 1.77% in [14]; 11.6% in experiment [15]; 4.18% in experiment [16]; 8.8% in experiment [17]; 2.66% in experiment [18]. Further, the inhibition in [19] is 5.35%; in [20] it was -1.71%.
On to `NC(=O)c1cc(-c2ccc(F)cc2)cc(-c2ccncc2)c1N`, for which the inhibition came to 8.83% in experiment [1]; 5.88% in experiment [2]; 5.99% in experiment [3]; 3.64% in experiment [4]; 3.21% in [5]; 4.35% in [6]. Further, the inhibition in experiment [7] was 4.97%; in experiment [8], 7.7%; in experiment [9] it was 11.7%; in experiment [10] it was 1.98%; in experiment [11], 1.93%; in experiment [12], 3.18%. In addition, the inhibition was 3.59% in experiment [13]; 5.1% in experiment [14]; 3.07% in experiment [15]; 1.81% in experiment [16]; 4.41% in experiment [17]; 4.84% in [18]. In addition, the values for the inhibition in experiment [19] and in experiment [20] were 2.54% and -4.89%, respectively.
On to `O=C(Nc1n[nH]c2nc(-c3ccc(O)cc3)c(Br)cc12)C1CC1`, for which the inhibition in [1] was determined as 37.8%; in [2] it was 9.61%; in [3] it was 5.92%; in [4], 7.91%; in experiment [5], 28.8%; in [6], 2.58%. Besides, the inhibition in experiment [7] was 4.82%; in experiment [8], 14.9%; in experiment [9], 22%; in experiment [10], 3.43%; in experiment [11] it was 7.42%; in experiment [12], 3.04%. The inhibition in [13] came to 3.83%; in experiment [14] it was 7.1%; in experiment [15] it was 21.4%; in experiment [16], 7.18%; in experiment [17], 17.9%; in experiment [18] it was 8.23%. For the same molecule, the values for the inhibition in [19] and in [20] were 12.5% and 0.04%, respectively.
As for `NC(=O)Cc1ccccc1Oc1nccc(-c2c(-c3ccc(F)cc3)ncn2C2CCNCC2)n1`, the inhibition in experiment [1] came out at 6.53%; in experiment [2] it was 3.13%; in experiment [3] it was 4.05%; in [4], 0.65%; in experiment [5], 2.09%; in experiment [6], 2.21%. In addition, the inhibition in [7] is -1.85%; in experiment [8], 12.1%; in experiment [9] it was 17.1%; in experiment [10], 6.39%; in experiment [11], 4.36%; in experiment [12], 1.68%. Also, the inhibition in [13] worked out at 2.12%; in experiment [14], 5.6%; in experiment [15], 3.15%; in [16] it was 1.69%; in [17], 5.26%; in [18], 3.66%. Further, the inhibition in experiment [19] turned out to be 3.8%; in experiment [20] it was 0.37%.
Turning to `NC(=O)c1cc(-c2ccncc2)cc(-c2ccccc2)c1N`, the inhibition was found to be 57.7% in [1]; 7.22% in experiment [2]; 21.1% in [3]; 7.68% in experiment [4]; 36% in experiment [5]; 4.68% in [6]. Also, the inhibition in experiment [7] worked out at 8.53%; in [8], 21.7%; in [9], 33.8%; in experiment [10], 6.01%; in experiment [11], 4.57%; in experiment [12] it was 3.8%. Moreover, the inhibition is 3.92% in experiment [13]; 8.68% in [14]; 6.54% in experiment [15]; 5.47% in experiment [16]; 8.42% in [17]; 7.6% in [18]. Further, the inhibition in [19] came out at 6.17%; in experiment [20], 0.6%.
On to `CCc1ccc(Oc2nccc(-c3c(-c4ccc(F)cc4)ncn3C3CCNCC3)n2)cc1`, for which the inhibition was 9.06% in experiment [1]; 4.55% in experiment [2]; 4.56% in experiment [3]; 1.97% in experiment [4]; 3.15% in [5]; 1.55% in experiment [6]. Further, the inhibition in experiment [7] was 7.71%; in experiment [8] it was 7.62%; in [9], 11.6%; in experiment [10], -1.66%; in [11], 3.15%; in experiment [12], 3.41%. Also, the inhibition came to 3.8% in [13]; 7.59% in experiment [14]; 4.77% in [15]; 9.05% in experiment [16]; 5.8% in experiment [17]; 7.97% in [18]. Besides, the inhibition is 5% in experiment [19] and 7.02% in [20].

These data come from ChEMBL document CHEMBL1961873, “Compounds: GSK PKIS; Assays: Nanosyn kinase panel” (2012).
